Test results as given in the supplement of paper PMC8728848.
Many of the other results were omitted from the sample, so the strongest signals are more common in it than they were.

Columns and labels:
Assay in all cases: glycan array binding signal (z-score within array); higher = stronger binding
Conditions in all cases: glycan notation: IUPAC condensed, linker removed
Glc(a1-4)Glc = target: Glc(a1-4)Glc
Summary of the method: (§1)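 Negative Z-scores can be read as non-binding. The Z-score is calculated within each array and then averaged across arrays of one protein sequence at different concentrations or buffers and across linkers. Arrays, 3228 in all, were curated from the Consortium for Functional Glycomics database and kept only where the protein sequence was available.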

[1] = target: GlcNAc(b1-3)Gal(b1-4)GlcNAc(b1-3)Gal(b1-4)GlcNAc(b1-2)Man(a1-3)[GlcNAc(b1-3)Gal(b1-4)GlcNAc(b1-3)Gal(b1-4)GlcNAc(b1-2)Man(a1-6)]Man(b1-4)GlcNAc(b1-4)GlcNAc
Summary of the method: as §1

[2] = target: GlcNAc(b1-3)Gal(b1-4)GlcNAc(b1-3)Gal(b1-4)GlcNAc(b1-2)[GlcNAc(b1-3)Gal(b1-4)GlcNAc(b1-3)Gal(b1-4)GlcNAc(b1-6)]Man(a1-6)[GlcNAc(b1-3)Gal(b1-4)GlcNAc(b1-3)Gal(b1-4)GlcNAc(b1-2)Man(a1-3)]Man(b1-4)GlcNAc(b1-4)[Fuc(a1-6)]GlcNAc
Summary of the method: as §1

[3] = target: GlcNAc(b1-3)Gal(b1-4)GlcNAc(b1-3)Gal(b1-4)GlcNAc(b1-3)Gal(b1-4)GlcNAc(b1-3)Gal(b1-4)GlcNAc(b1-2)Man(a1-3)[GlcNAc(b1-3)Gal(b1-4)GlcNAc(b1-3)Gal(b1-4)GlcNAc(b1-3)Gal(b1-4)GlcNAc(b1-3)Gal(b1-4)GlcNAc(b1-2)Man(a1-6)]Man(b1-4)GlcNAc(b1-4)[Fuc(a1-6)]GlcNAc
Summary of the method: as §1

[4] = target: GlcNAc(b1-3)Gal(b1-4)GlcNAc(b1-6)[Gal(b1-3)]GalNAc
Summary of the method: as §1

GlcNAc(b1-3)GalNAc = target: GlcNAc(b1-3)GalNAc
Summary of the method: as §1

[5] = target: GlcNAc(b1-3)[GlcNAc(b1-6)]GlcNAc(b1-4)GlcNAc
Summary of the method: as §1

[6] = target: GlcNAc(b1-4)[GlcNAc(b1-6)]GalNAc
Summary of the method: as §1

[7] = target: GlcNAc6S(b1-3)Gal(b1-4)GlcNAc
Summary of the method: as §1

Man(a1-2)Man(a1-3)Man = target: Man(a1-2)Man(a1-3)Man
Summary of the method: as §1

[8] = target: Man(a1-2)Man(a1-3)[Man(a1-2)Man(a1-6)]Man(a1-6)[Man(a1-2)Man(a1-2)Man(a1-3)]Man
Summary of the method: as §1

[9] = target: Man(a1-3)[Man(a1-6)]Man(a1-6)[Man(a1-2)Man(a1-3)]Man(b1-4)GlcNAc(b1-4)GlcNAc
Summary of the method: as §1

[10] = target: Man(a1-3)[Man(a1-6)]Man(a1-6)[Man(a1-3)]Man(b1-4)GlcNAc(b1-4)GlcNAc
Summary of the method: as §1

[11] = target: Neu5Ac(a2-3)Gal(b1-3)GlcNAc
Summary of the method: as §1

[12] = target: Neu5Ac(a2-3)Gal(b1-4)GlcNAc(b1-3)Gal(b1-4)GlcNAc(b1-3)Gal(b1-4)GlcNAc(b1-2)Man(a1-3)[Neu5Ac(a2-3)Gal(b1-4)GlcNAc(b1-3)Gal(b1-4)GlcNAc(b1-3)Gal(b1-4)GlcNAc(b1-2)Man(a1-6)]GalNAc
Summary of the method: as §1

[13] = target: Neu5Ac(a2-3)Gal(b1-4)GlcNAc(b1-3)Gal(b1-4)GlcNAc(b1-3)GalNAc
Summary of the method: as §1

[14] = target: Neu5Ac(a2-3)Gal(b1-4)[Fuc(a1-3)]GlcNAc(b1-3)GalNAc
Summary of the method: as §1

Neu5Ac(a2-6)Gal = target: Neu5Ac(a2-6)Gal
Summary of the method: as §1

[15] = target: Neu5Ac(a2-6)Gal(b1-4)GlcNAc(b1-3)Gal(b1-4)GlcNAc(b1-3)Gal(b1-4)GlcNAc
Summary of the method: as §1

[16] = target: Neu5Ac(a2-6)Gal(b1-4)GlcNAc(b1-3)Gal(b1-4)GlcNAc(b1-3)Gal(b1-4)GlcNAc(b1-2)Man(a1-3)[Neu5Ac(a2-6)Gal(b1-4)GlcNAc(b1-3)Gal(b1-4)GlcNAc(b1-3)Gal(b1-4)GlcNAc(b1-2)Man(a1-6)]GalNAc
Summary of the method: as §1

[17] = target: Neu5Ac(a2-6)Gal(b1-4)GlcNAc(b1-3)Gal(b1-4)GlcNAc(b1-6)[Gal(b1-3)]GalNAc
Summary of the method: as §1

[18] = target: Neu5Ac(a2-8)Neu5Ac(a2-3)Gal(b1-3)GalNAc(b1-4)[Neu5Ac(a2-8)Neu5Ac(a2-3)]Gal(b1-4)Glc
Summary of the method: as §1

[19] = target: Neu5Ac(a2-8)Neu5Ac(a2-8)Neu5Ac(a2-3)[Gal(b1-3)GalNAc(b1-4)]Gal(b1-4)Glc
Summary of the method: as §1

[20] = target: Neu5Ac(b2-6)Gal(b1-4)GlcNAc
Summary of the method: as §1

[21] = target: Neu5Gc(a2-3)Gal(b1-4)GlcNAc
Summary of the method: as §1

B1: ECA (Erythrina cristagalli), P83410 (protein)
chain: VETISFSFSEFEPGNDNLTLQGAALITQSGVLQLTKINQNGMPAWDSTGRTLYTKPVHMWDSTTGTVASFETRFSFSIEQPYTRPLPADGLVFFMGPTKSKPAQGYGYLGVFNNSKQDNSYQTLAVEFDTFSNPWDPPQVPHIGIDVNSIRSIKTQPFQLDNGQVANVVIKYDAPSKILHVVLVYPSSGAIYTIAEIVDVKQVLPDWVDVGLSGATGAQRDAAETHDVYSWSFQASLPE
Glc(a1-4)Glc
  glycan array binding signal (z-score): -0.148
[1]
  glycan array binding signal (z-score): 3.72
[2]
  glycan array binding signal (z-score): 3.4
[3]
  glycan array binding signal (z-score): 0.151
[4]
  glycan array binding signal (z-score): -0.412
GlcNAc(b1-3)GalNAc
  glycan array binding signal (z-score): -0.366
[5]
  glycan array binding signal (z-score): -0.277
[6]
  glycan array binding signal (z-score): -0.228
[7]
  glycan array binding signal (z-score): -0.243
Man(a1-2)Man(a1-3)Man
  glycan array binding signal (z-score): -0.285
[8]
  glycan array binding signal (z-score): -0.091
[9]
  glycan array binding signal (z-score): 1.29
[10]
  glycan array binding signal (z-score): -0.177
[11]
  glycan array binding signal (z-score): -0.269
[12]
  glycan array binding signal (z-score): 7.35
[13]
  glycan array binding signal (z-score): -0.407
[14]
  glycan array binding signal (z-score): 0.567
Neu5Ac(a2-6)Gal
  glycan array binding signal (z-score): -0.208
[15]
  glycan array binding signal (z-score): -0.578
[16]
  glycan array binding signal (z-score): 5.2
[17]
  glycan array binding signal (z-score): 0.104
[18]
  glycan array binding signal (z-score): -0.352
[19]
  glycan array binding signal (z-score): 0.194
[20]
  glycan array binding signal (z-score): -0.088
[21]
  glycan array binding signal (z-score): -0.327
